Screening data deposited in PubChem by National Center for Advancing Translational Sciences (NCATS).
p53 reactivation: qHTS assay for re-activators of p53 using a Luc reporter; H1299 p53-A138V BP100-luciferase reporter, luminescence, 24 h; Potency, µM (highest dose often 92.2 µM), inactives show at the highest dose activity change, positive = activation, usual class: activators; actives 0.063% (n = 320,000); AID 504706, 2011; active = well fitted activation curve with a large enough effect; inconclusive = small, poorly fitted or top-dose-only effect; inactive = no such curve, though single readings can be large or run the other way; also: potency is read from the fitted curve at half-maximal effect; % of control where 0% means no effect; nearly all actives have a fitted effect of over 45% in size
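H1299 (p53-null), stable ts p53-A138V + BP100-Luc; 1000 cells/well, Opti-MEM/10% FBS; cpd 4 pt, 1:5; 24 h, 37 deg C, 5% CO2; detection reagent 10 min RT; luminescence.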
ClpP mod: qHTS Assay for Activators of ClpP | ATP-dependent Clp protease proteolytic subunit (Bacillus subtilis (strain 168)), P80244 | AID 651965, 2013 | actives 1.9% (n = 340,000) | Potency, µM (doses to about 57.5 µM), inactives show at the top dose activity change, negative = active | purified B. subtilis ClpP, FRET peptide cleavage, 20 min; active = well fitted falling curve with a large enough effect; inconclusive = small, poorly fitted or top-dose-only effect; inactive = no such curve, though single readings can be large or run the other way; also: potency is read from the fitted curve at half-maximal effect; the source files actives as falling curves though it sought activators and does not explain the sign; nearly all actives have a fitted effect of over 65% in size
Target sequence (P80244 whole entry, looked up): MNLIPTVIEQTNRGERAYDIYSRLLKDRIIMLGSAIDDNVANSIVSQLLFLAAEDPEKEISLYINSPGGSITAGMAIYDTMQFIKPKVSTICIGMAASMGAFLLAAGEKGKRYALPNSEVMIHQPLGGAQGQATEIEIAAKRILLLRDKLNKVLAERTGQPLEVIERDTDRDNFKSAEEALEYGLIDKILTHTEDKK
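Purified B. subtilis ClpP, 10 microg/mL final in Tris/HCl pH8 with KCl, BSA, glycerol and Tween-20, cleaved an Abz/nitrotyrosine-quenched decapeptide. Fluorescence (ex 320, em 430) was read at 0 and 20 min at room temperature. Delta was normalized to 5.8 microM ADEP and DMSO/no-enzyme controls.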
TRPV1 ag: HTS Assay for Compounds that Act as Agonists of the Vanilloid Receptor 1. Transient receptor potential cation channel subfamily V member 1 (Homo sapiens), Q8NER1. TRPV1-expressing cells, Fluo-8 calcium influx, agonist mode. activation, % at 8.33 µM. actives 0.19% (n = 320,000). AID 540275, 2011; in the data active = activation above about 80%; inconclusive = between about 30% and that limit; also: 0% is about no effect
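Fluo-8 calcium influx in TRPV1-expressing cells, kinetic read (ex 480/em 520 nm). Compound added and read 3 min for agonist activity, followed by capsaicin at EC20 final and 2 min further read for enhancement.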
hERG WT inh: qHTS for Inhibitors of KCHN2 3.1: Wildtype qHTS. Voltage-gated inwardly rectifying potassium channel KCNH2 (Homo sapiens), Q12809. U2OS, BacMam KCNH2, thallium flux FluxOr; hits give low values. activity change, % at 1.84 µM. actives 0.37% (n = 340,000). AID 720551, 2013;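 active = maximum activity change below -70%; inconclusive = maximum activity change between -70% and -50%; inactive = maximum activity change above -50%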; also: % is scaled to controls: 0 for no effect and ±100 for the full control effect
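U2OS cells were transduced with wild-type KCNH2 virus (2.03 x 10^8 / mL) for 4 h at room temperature, then cultured overnight at 37 C. Thallium flux was read with FluxOr dye. Rate constants were normalized to DMSO controls.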
TRPV1 potentiator: HTS Assay for Compounds that Act as Potentiators of the Vanilloid Receptor 1 | Transient receptor potential cation channel subfamily V member 1 (Homo sapiens), Q8NER1 | TRPV1-expressing cells, Fluo-8 calcium influx, capsaicin EC20 potentiation | potentiation, % at 8.33 µM | actives 0.02% (n = 320,000) | AID 540277, 2011; in the data active = potentiation above about 80%; inconclusive = between about 30% and that limit; also: 0% is about no effect
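Fluo-8 calcium influx in TRPV1-expressing cells, kinetic read (ex 480/em 520 nm). Compound added and read 3 min for agonist activity, followed by capsaicin at EC20 final and 2 min further read for enhancement.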
KCNH2 3.1 block: qHTS for Inhibitors of KCHN2 3.1: Mutant qHTS; Potassium voltage-gated channel subfamily H member 2, brain isoform KCNH2 3.1 (human); activity change, % (tested at about 1.8 µM); actives 0.95% (n = 340,000); U2OS KCNH2 3.1, thallium flux FluxOr; hits give low values;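 active = maximum activity change below -70%; inconclusive = maximum activity change from -70% to -50%; inactive = maximum activity change above -50%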;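 also: thallium influx rate constant from kinetic fluorescence after stimulation buffer; % is scaled to controls: 0 for no effect and ±100 for the full control effect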
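We transduce U2OS cells with the mutant 3.1 virus, culture them overnight, load FluxOr with Red40 quencher for 45 min, then add stimulation buffer and read kinetically for 2 min to derive a normalized rate constant.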
The depositor's hits bear a star; ? = inconclusive; nt = no result shown. Most compounds without a hit are left out; they make up all but 2.6% or so of the library.

SMILES | p53 reactivation | ClpP mod | TRPV1 ag | hERG WT inh | TRPV1 potentiator | KCNH2 3.1 block
CCOc1ccc(-n2nc3ccc(NC(=O)c4ccc(-c5cccc(Cl)c5)o4)cc3n2)cc1 | nt | 3% | nt | nt | nt | nt
COc1ccccc1-c1c(-c2ccc(OCC(=O)NN)cc2O)n[nH]c1C(F)(F)F | 14% | -5% | 2 | -1 | -12 | 9
COc1cc(OC)cc(C(=O)Nc2ccc3oc(-c4ccc(Cl)cc4)nc3c2)c1 | nt | -20% | nt | nt | nt | nt
O=C(c1cc(-c2ccc(Cl)c(Cl)c2)on1)N1CCOCC1 | 29% | nt | 80* | -4 | 4 | 9
O=C(NCc1ccccc1)C(c1cc2ccccc2o1)n1c(=O)c(-c2ccccc2)nc2ccccc21 (stereo not drawn) | nt | -5% | nt | nt | nt | nt
c1ccc2c(c1)sc[n+]2CCC1CCCCC1 | nt | -4% | nt | nt | nt | nt
COc1ccc(CN(C)CC(=O)Nc2ccc(SC(F)F)cc2)cc1OC | -3% | nt | ? | -38 | -20 | -98*
CC(C)Oc1ccc(C(=O)Nc2ccc(-c3nc4ccccc4s3)cc2)cc1 | nt | -20% | nt | nt | nt | nt
CN1CCN(c2nc(-c3ccccc3Cl)nc3ccccc23)CC1 | -2% | 0% | 8 | 25 | 7 | -5
COc1ccc(-c2cc3ccccc3n2CC(O)CN2CCC(C)CC2)cc1 (stereo not drawn) | 7% | 4% | 1 | 17 | -3 | ?
N#Cc1c(C#N)c(-c2ccccc2)n(-c2ccccc2)c1N | -24% | 28µM* | 0 | 3 | 11 | 2
COCCNC(=O)C1(C)CCCN(C(=O)c2c(F)ccc(C)c2F)C1 (stereo not drawn) | nt | -1% | nt | nt | nt | nt
Cc1ccc(-c2cc(C(=O)Nc3c(C(=O)c4ccc(C)c(F)c4)oc4ccccc34)no2)cc1 | nt | -4% | nt | nt | nt | nt
CCN(CC)S(=O)(=O)c1ccc2[nH]cc(C(=O)NCCN3CCCCC3C)c(=O)c2c1 (stereo not drawn) | -5% | ? | -1 | 0 | 2 | 7
Cc1ccc2[nH]c(=O)c(CN(Cc3cccnc3)Cc3nnnn3CC3CCCO3)cc2c1 (stereo not drawn) | -5% | -25% | -1 | -1 | -4 | 4
C/C(=N\NC(=O)COc1ccccc1)c1cccs1 | ? | 25µM* | 5 | -4 | -18 | 3
COc1ccc(NC(=O)C(c2ccc(OC)cc2)n2c(=O)c(-c3cc4ccccc4[nH]3)nc3ccccc32)cc1 (stereo not drawn) | nt | 19% | nt | nt | nt | nt
CC1CC(C)CN(c2oc(-c3ccc(OCc4ccccc4Cl)cc3)nc2C#N)C1 (stereo not drawn) | nt | 4% | nt | nt | nt | nt
Cc1c(C(=O)NCC2CCCO2)oc2ccc3c(c12)C(=O)CC(C)(C)O3 (stereo not drawn) | ? | 25µM* | ? | -16 | -15 | 9
O=C(CC1N=C2c3ccccc3N=C(SCc3cccc(Cl)c3)N2C1=O)NC1CCCCC1 (stereo not drawn) | nt | 35µM* | nt | nt | nt | nt
Cc1ccc(CNC(=O)Cn2cc(C(=O)c3ccc(F)cc3)c(=O)c3ccc(C)nc32)cc1 | nt | 0% | nt | nt | nt | nt
OCC[C@H]1C[C@@H](O)[C@H](O)[C@]2(OCc3ccccc32)O1 | -7% | 0% | -1 | -3 | -12 | -89*
CSc1ccccc1-c1nnc(-c2ccc(C)cc2)o1 | 12% | -27% | nt | -15 | nt | -18
C=CC[n+]1ccc(/C=C2\C=Cc3cc(C)ccc3N2CC)c2ccccc21 | 0% | 0% | -1 | 0 | -8 | -115*
CCOc1ccc(NC(=O)c2oc3ccccc3c2NC(=O)COc2cccc(OC)c2)cc1 | nt | 33% | nt | nt | nt | nt
SMILES | p53 reactivation | ClpP mod | TRPV1 ag | hERG WT inh | TRPV1 potentiator | KCNH2 3.1 block
CCN(CCCN(C)C)c1ccc(/C=C/c2ccnc3ccccc23)cc1 | nt | 2% | nt | nt | nt | nt
Cc1cc2c(cc1C)-n1nnnc1C(N1CCN(CC(=O)NC(C)C)CC1)C(=O)N2 (stereo not drawn) | nt | 0% | nt | nt | nt | nt
CCN1/C(=C/C=C/c2sc3ccccc3[n+]2CC)Sc2ccccc21 | -5% | 1% | -4 | -12 | 11 | -13
COCCCNC(=O)c1c(N)n(/N=C/c2cccs2)c2nc3ccccc3nc12 | 2% | 32µM* | 1 | -5 | 3 | -1
c1ccc(-n2ncc3c(NCc4ccccn4)ncnc32)cc1 | 29% | 13µM* | nt | -1 | nt | 2
CCN1CCN(c2ccc(S(=O)(=O)N3CCCCC3)cc2NC(=O)c2cccc(OC(F)F)c2)CC1 | -6% | 2% | -1 | -84* | 2 | -118*
Cc1nc(NC(=S)NC(=O)COc2ccccc2Cl)ccc1Br | -6% | 28µM* | 5 | 15 | -5 | 17
Clc1cccc(Cl)c1Cn1nnc(N2CCCC2)n1 | 7% | nt | 3 | -138* | ? | -1
NS(=O)(=O)c1ccc(CCNC(=O)C2CCN(S(=O)(=O)c3ccccc3)CC2)cc1 | -1% | 28µM* | -2 | -5 | 10 | -7
CSc1ccc(CN(C)CC(=O)Nc2ccc(C)cc2Br)cc1 | 3% | 1% | 27 | -148* | 4 | -153*
CCc1ccc2nc(NC(=O)CCCc3cccs3)sc2c1 | 18% | 13µM* | 21 | -5 | -1 | 18
CN1CCN(c2ccc(NC(=S)NC(=O)c3cccc4c(Cl)cccc34)cc2)CC1 | 28% | -3% | -3 | 5 | 4 | -91*
CS(=O)(=O)N1CCC(C(=O)Nc2cccc(Cl)c2)CC1 | -3% | nt | -8 | -3 | 1 | -7
c1ccc(CC2CCN(c3nc4ccccc4n4nnnc34)CC2)cc1 | ? | 16µM* | 0 | -2 | 6 | -1
COc1cc2ccccc2cc1C(=O)N1CCN(c2nc3ccc(F)cc3s2)CC1 | nt | -26% | nt | nt | nt | nt
COc1ccc(NC(=O)CCN2CCN(C/C=C/c3ccccc3)CC2)cc1 | 8% | -2% | 1 | 24 | 11 | -105*
O=C(NCC1CCCO1)c1cncc(Br)c1 (stereo not drawn) | -3% | -14% | -6 | -16 | 15 | -145*
O=C(CCN1CCN(C/C=C/c2ccccc2)CC1)Nc1ccc(Cl)cc1 | -5% | 1% | 16 | -38 | -7 | -99*
CC(=O)N(CN1C(=O)c2ccccc2C1=O)c1ccccc1 | 0% | -2% | -1 | 1 | 3 | 5
CC1=C(C#N)C(c2ccc(O)cc2)C2=C(CCCC2=O)N1 (stereo not drawn) | 2% | nt | 2 | -3 | -3 | -2
